Assay in all cases: Confirmatory Screen for Target Class Profiling of Small Molecule Inhibitors of Methyltransferases (AID 1745852); as to activity change, negative = inhibition: % is scaled to controls: 0 for no effect and ±100 for the full control effect
In test [1] the target is Catechol O-methyltransferase (Homo sapiens) (UniProt P21964). Conditions: MTase-Glo luminescence, SAH detection, recombinant enzyme; measured here: COMT max response; stronger effect = lower value.
For test [2], the target named is Guanidinoacetate N-methyltransferase (Homo sapiens) (UniProt Q14353). The following applies: MTase-Glo luminescence, SAH detection, recombinant enzyme; activity change, negative = inhibition: at 57.3 µM (top of the series) unless noted; series mostly up to 57.3 µM.
The target of test [3] is Nicotinamide N-methyltransferase (Homo sapiens) (UniProt P40261). Conditions: MTase-Glo luminescence, SAH detection, recombinant enzyme; measured here: NNMT max response; stronger effect = lower value.
Sequence of Nicotinamide N-methyltransferase (Homo sapiens) (P40261 whole entry, looked up): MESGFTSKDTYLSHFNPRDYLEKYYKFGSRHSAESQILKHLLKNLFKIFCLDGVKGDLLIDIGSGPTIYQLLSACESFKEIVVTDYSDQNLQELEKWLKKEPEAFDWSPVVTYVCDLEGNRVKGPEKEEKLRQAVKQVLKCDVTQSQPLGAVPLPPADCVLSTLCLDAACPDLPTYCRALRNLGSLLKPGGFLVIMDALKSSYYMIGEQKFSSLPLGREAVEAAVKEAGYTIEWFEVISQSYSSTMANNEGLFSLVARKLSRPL
The target of test [4] is Phenylethanolamine N-methyltransferase (Homo sapiens) (UniProt P11086). The following applies: MTase-Glo luminescence, SAH detection, recombinant enzyme; measured here: PNMT max response; stronger effect = lower value.
Sequence of Phenylethanolamine N-methyltransferase (Homo sapiens) (P11086 whole entry, looked up): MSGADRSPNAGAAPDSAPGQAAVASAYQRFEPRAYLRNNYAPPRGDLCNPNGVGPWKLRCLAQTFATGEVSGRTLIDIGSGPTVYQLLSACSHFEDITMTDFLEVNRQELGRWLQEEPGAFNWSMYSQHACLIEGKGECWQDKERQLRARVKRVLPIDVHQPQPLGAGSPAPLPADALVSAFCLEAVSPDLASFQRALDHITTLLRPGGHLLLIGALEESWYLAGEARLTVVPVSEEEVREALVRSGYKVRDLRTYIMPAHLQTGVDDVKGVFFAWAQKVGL

The source made the active and inactive calls. Calls follow the shape of the full dose curve.
Potency is read from the fitted curve at half-maximal effect.

Sequence of Catechol O-methyltransferase (Homo sapiens) (P21964 whole entry, looked up): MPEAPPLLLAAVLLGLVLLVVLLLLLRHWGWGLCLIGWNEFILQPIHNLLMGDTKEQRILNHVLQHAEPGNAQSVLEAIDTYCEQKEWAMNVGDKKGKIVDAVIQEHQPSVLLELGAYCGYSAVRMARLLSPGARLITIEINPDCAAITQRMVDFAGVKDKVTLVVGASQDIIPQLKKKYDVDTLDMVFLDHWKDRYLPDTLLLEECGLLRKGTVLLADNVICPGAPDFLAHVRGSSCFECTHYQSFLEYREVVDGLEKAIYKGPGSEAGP

Regarding `COc1cccc(CN2CCCC3(CCN(c4cc(C)nc(N)n4)C3)C2)c1OC` (stereo unspecified), the activity in test [1] is -4.01%; in test [3], -4.87%; in test [4] it was -3.6%. For the same molecule, the activity change, negative = inhibition in test [2] is -7.75%.

Regarding `COc1ccc(S(=O)(=O)NC[C@H]2Cn3c(-c4ccc(Cl)cc4)cnc3CO2)cc1`, the values for the activity in test [1], in test [3] and in test [4] were -8.66%, -23.7% and -17.1%, respectively. For the same molecule, the activity change, negative = inhibition in test [2] is -2.1% [at 85.7 µM].

With `O=C1c2ccccc2C(=O)c2c1cccc2S(=O)(=O)Nc1ccc(Cl)cc1`, the activity in test [1] was 0.0726%; in test [3], -1.28%; in test [4], -37%. In addition, the activity change, negative = inhibition in test [2] is -0.67%.

For the molecule `COc1cccc(NC(=O)Cn2c(=O)oc3cc(S(=O)(=O)N4CCCC4)ccc32)c1`, the figures for the activity in test [1], in test [3] and in test [4] were 3.1%, 4.37% and -58.7%, respectively. Also, the activity change, negative = inhibition in test [2] worked out at 0.138%.

For `CCOC(=O)CC1(NC(=O)N2CCn3cccc3C2Cc2ccccc2)CCCCC1` (stereo unspecified), the activity in test [1] is 2.42%; in test [3], -6.48%; in test [4], -4.39%. The Potency result in test [2] is “inactive”.

Turning to `Cc1ccc(NC(=O)CSc2nnc3n(CC(C)C)c(=O)c4ccccc4n23)cc1`, the activity in test [1] is 1.84%; in test [3] it was -8.6%; in test [4] it was -2.78%. Further, in test [2], the Potency entry is “inactive”.

As to `COc1ccc(NC(=O)C(C)(C)Oc2nn(CC3CC3)c3ccc(CN4CCCC4)cc23)cc1`, the figures for the activity in test [1], in test [3] and in test [4] were 8.52%, 5.5% and 9.18%, respectively. Further, the activity change, negative = inhibition in test [2] was determined as 9.81%.

Regarding `COc1ccc2[nH]c(CNc3cc(C4CC(N)C4)nc(C)n3)cc2c1` (stereo unspecified), the activity in test [1] was -1.03%; in test [3], -9.73%; in test [4], 3.97%. The activity change, negative = inhibition in test [2] amounted to 1.53%.

`CCN(CC)CCNC(=O)CCc1nnc2n(Cc3ccccc3Cl)c(=O)c3ccccc3n12`: the activity was -5.86% in test [1], -14.7% in test [3] and 2.62% in test [4]. In test [2], the activity change, negative = inhibition was -1.02%.

As to `COc1cccc(Nc2cc3c(cn2)CN(Cc2cccnc2)CCN3)c1`, the activity in test [1] is 1.92%; in test [3], -7.33%; in test [4] it was -8.41%. In test [2], the activity change, negative = inhibition amounted to 2.65% [at 85.7 µM].

For `CCCC1c2cccn2CCN1C(=O)Nc1ccccc1Cl` (stereo unspecified), the activity is 2% in test [1], -4.51% in test [3] and 1.09% in test [4]. The Potency entry in test [2] is “inactive”.

Consider `CC1(C)[C@H](Cc2cc(-c3ccccc3)on2)C[C@@H]1NCC1CC1`, for which the activity in test [1] was 1.83%; in test [3] it was -6.44%; in test [4], -13.1%. Besides, the activity change, negative = inhibition in test [2] is -0.152% [at 85.7 µM].

Turning to `O=C(Nc1ccc2c(N3CCCCC3)ncnc2c1)c1ccccc1C(F)(F)F`, the activity was -15.7% in test [1], -10.2% in test [3] and -19.5% in test [4]. Besides, the activity change, negative = inhibition in test [2] was -6.31%.

Consider `COc1ccc(NC(=O)CCc2ccnc(N3CCCC3)c2)c(OC)c1`, for which the activity in test [1] is -5.64%; in test [3] it was -4.13%; in test [4], -2.38%. In addition, the activity change, negative = inhibition in test [2] is -3.43%.

For the molecule `CC1CCCCC1NC(=O)C1(C)Cn2c(cc3sccc32)C(=O)N1Cc1ccc(Cl)cc1` (stereo unspecified), the values for the activity in test [1], in test [3] and in test [4] were -7.44%, -8.12% and -8.77%, respectively. For the same molecule, the activity change, negative = inhibition in test [2] is -6.06%.

For `Fc1cccc(-c2nnn3c2nc(NCCc2ccccc2)c2ccccc23)c1`, the figures for the activity in test [1], in test [3] and in test [4] were -4.7%, -12.6% and -9.28%, respectively. Further, the activity change, negative = inhibition in test [2] is -1.64%.

With `CN(CCCNC(=O)CCCc1nnc2n3nc(-c4ccccc4)nc3c3ccccc3n12)Cc1ccccc1`, the activity in test [1] is 2.29%; in test [3] it was -6.15%; in test [4] it was 3.41%. For the same molecule, the activity change, negative = inhibition in test [2] turned out to be 0%.

As to `CC(C)c1nccn1CCCNC(=O)c1ccc(-c2cccc(F)c2)nc1`, the activity is 4.81% in test [1], 9.65% in test [3] and -0.0651% in test [4]. Further, the activity change, negative = inhibition in test [2] was determined as 3.97%.

Regarding `COCCNc1cc(-c2noc([C@@H]3CCCN3CC(C)C)n2)ccn1`, the activity in test [1] is 3.05%; in test [3], -4.35%; in test [4] it was 2.32%. In addition, in test [2], the activity change, negative = inhibition is 1.02% [at 85.7 µM].

As to `CN1CCCC2(C1)CN(C)c1ccc(C(=O)NCC3CCCCC3)cc12` (stereo unspecified), the results for the activity in test [1], in test [3] and in test [4] were 1.14%, -10.6% and -0.542%, respectively. Moreover, the activity change, negative = inhibition in test [2] was -0.167% [at 85.7 µM].

In the case of `COC(=O)c1nc(NC(=O)Cn2nc3c(cc2=O)CCCC3)sc1C(C)C`, the activity in test [1] is -1.05%; in test [3], -8.15%; in test [4] it was 2.23%. In addition, the activity change, negative = inhibition in test [2] worked out at 0.9%.

On to `Cc1cc(-c2cc3c(cn2)N(C)CCN(C)C3)ccn1`, for which the activity in test [1] amounted to 5.42%; in test [3], 2.35%; in test [4], 3.56%. Besides, in test [2], the activity change, negative = inhibition stood at 4.1% [at 114 µM].

As to `COc1ccc(CN2C[C@@H](CO)[C@H](c3ccncc3)C2)c(OC)c1`, the results for the activity in test [1], in test [3] and in test [4] were 7.35%, -21.3% and 8.2%, respectively. In addition, in test [2], the activity change, negative = inhibition stood at 7.27%.

For the molecule `CC1CCN(CCCNC(=O)CCc2nnc3n(Cc4ccc(F)cc4)c(=O)c4ccccc4n23)CC1`, the activity in test [1] was -10.3%; in test [3], -14.9%; in test [4], -5.49%. In addition, the activity change, negative = inhibition in test [2] is -2.12%.

For the molecule `CC1CCN(CCCNC(=O)CCc2nnc3n(Cc4ccccc4Cl)c(=O)c4ccccc4n23)CC1`, the results for the activity in test [1], in test [3] and in test [4] were -11.4%, -14.4% and -7.41%, respectively. Moreover, in test [2], the activity change, negative = inhibition is -3.45%.

With `CC1CC(C)CN(S(=O)(=O)c2ccc3c(c2)oc(=O)n3CC(=O)Nc2ccc(Cl)cc2)C1` (stereo unspecified), the activity in test [1] is -4.03%; in test [3] it was -8.67%; in test [4] it was -61.6%. Further, the activity change, negative = inhibition in test [2] is -1.24%.

With `C[C@H]1CN(C(=O)Nc2ccc(F)cc2F)C[C@@H]1c1nc(-c2ccccc2)no1`, the activity is 6.81% in test [1], -92.4% in test [3] and 9.33% in test [4]. In test [2], the Potency is 769 nM (active).

In the case of `CCCC1c2cccn2CCN1C(=O)Nc1ccc(OC)cc1` (stereo unspecified), the activity in test [1] is -6.82%; in test [3], -13.3%; in test [4], -7.43%. The activity change, negative = inhibition in test [2] was -3.73%.

For `CC1(C(=O)NC2CCCCCC2)Cn2c(cc3occc32)C(=O)N1Cc1ccc2c(c1)OCO2` (stereo unspecified), the activity was -5.04% in test [1], -18% in test [3] and -10.8% in test [4]. Besides, in test [2], the Potency entry was “inactive”.

These data come from PubChem BioAssay (NCATS).
